For 40 sequences, PBM binding z-score results are on record in the supplement of paper PMC6555819.

In this test the test system is VDR:RXRa (NR concentration 270 nM, RXRa partner concentration 90 nM). Nature of the test: PBM binding z-score (relative to random genomic background probes); higher = stronger binding; sequences stand for … in GC…GCGATTGACAGCGTAGAATGAAGG
How it is done: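 Protein-binding microarray (Agilent 4x180K custom design, double-stranded 60-nt probes: 5' GC cap, 34-nt variable region, 24-nt constant primer region; full probe sequence given). Purified or IVT nuclear receptor:RXRα heterodimers (3:1 NR:RXRα, mostly 270:90 nM) or homodimers were incubated for 1 h in PBS with 2% milk and no ligand, then detected with Alexa488 antibodies. Fluorescence from o1-orientation probes (~5 replicates averaged) was converted to z-scores against 500 random hg19 background probes. Variable regions are seed direct-repeat (DR0–DR5) sites, all their single-nucleotide variants and half-site ablations.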
Take AGTCAAAGTTCAGGGCGAGGTAACGTAAAGCACG: the PBM binding z-score came out at 3.27.

In turn, TCGAGTAGGTTAGGGGGATTCAGAATGGCGTCGA had a PBM binding z-score of 0.8.

For TCTATTTGTTGATTAGGGCAACCGAAACAGCGGA, the PBM binding z-score stood at 0.823.

As to ATATGTAGGTTAAGAGTCATTCAGGTTGGTTCGC, the PBM binding z-score worked out at 1.6.

Consider AGAACGAGGGCAATGAGTTGATAGCACGGGTGGC, for which the PBM binding z-score came to 4.96.

Turning to TCATATAGGTAAATGCGAGGTGAAAGTCCGATCT, the PBM binding z-score turned out to be 1.32.

With GCTCGGAGGACAAGGTAAGAGCTTTGTCCGTAGA, the PBM binding z-score is -0.675.

Take TCTTGTAGATCAATAGAGGTTTAGAAAGTGCGCT: the PBM binding z-score came out at 0.618.

For the sequence TCTTGTAGATCAGCAGGATAAGAAAGCTGGCCAA, the PBM binding z-score is -0.113.

CTCGAAAGGTCGGTTGAGGGGAGTATACGGATAA: the PBM binding z-score worked out at 1.24.

Regarding ATCTCTAGGTAACCAATTTCAGTGAATGCCGAAC, the PBM binding z-score turned out to be 0.336.

CCTACTGGGCCAAATAGGTCATTGATGCCGATAA came in with a PBM binding z-score of 2.51.

In the case of CGTCATAGTTCAACTAAGGTAACGTAAAGCACGC, the PBM binding z-score turned out to be 2.59.

As to ATCGAAAGGTCGTGAGGTCAGTATACAGAAAGGC, the PBM binding z-score came out at 5.51.

On to GATACAGGGTCTAGGCCAGAGTACGCGTATTGAT, for which the PBM binding z-score was -0.508.

As for CCTATTAGTTGACCAAAAGGGCAACCGAAGCTCG, the PBM binding z-score worked out at 0.901.

Take GGAACGAAGGCAAGTTGATAGCAGAGTTTGATGG: the PBM binding z-score is -0.696.

CGTCAAAGTTCAAGGTAACGTATCAGAAAGCAGC had a PBM binding z-score of 3.97.

For CCAGACAGGTGAGAAGGTAACTCTGCCTCGATTA, the PBM binding z-score is -0.12.

Consider ACTAGCAGGCCAAGGGTCACACAAGATTAGTCCG, for which the PBM binding z-score is 3.53.

Take TCTTGTAGATCAGTAGAGGTTAAGAAAGTGCGCT: the PBM binding z-score worked out at 1.51.

The sequence CCTAGCAGGCCAATCTGGGTCACTCAGGGCTTGA returned a PBM binding z-score of 0.721.

Regarding ATATGTAGGTTAGCTGGGGTCATGCAGACTAGGC, the PBM binding z-score was 5.85.

On to CGTCGAAGTTCAACTAAGGTAACGTAAAGCACGC, for which the PBM binding z-score was 3.43.

Sequence ACTATCAGGCCAAGTTTGGGTCACTCAAACAAAG gave a PBM binding z-score of 1.01.

CGTCCTAGGTCAGAGAGGTCAGTGAATGCCGAGT had a PBM binding z-score of 6.8.

For ACTCGGAGGACGAAGGTCAGAGCTACGCCAGTGA, the PBM binding z-score was 1.15.

Take CCTACTGGGCCATTCAGAGCTCATTGATCATATG: the PBM binding z-score is -0.707.

CAAACTAGGTCAAGGTCAACGTCGGTTTGTGCCA yielded a PBM binding z-score of 5.02.

Sequence GCTGCTAGGTCATCTGATGGTCAGCTAAAGCTCG had a PBM binding z-score of 1.98.

In turn, CGTCCAAGGTCATAGGAAGTCAGTGAAGACAGAT returned a PBM binding z-score of 4.21.

Regarding ATCTCAAGGTAAAGATAGTTCAGTGAATGCAAAT, the PBM binding z-score worked out at 1.37.

As to CCTACTGGGCCACGAAAGGTCAGTGATTCAGTGA, the PBM binding z-score turned out to be 1.72.

As for ATCTCTAGGTAACAAGTTCAATGAAAGAGAGGAC, the PBM binding z-score was 2.67.

Consider TGAATGAGGTTAGAGATCAGGGAACGTGGCGTCG, for which the PBM binding z-score turned out to be 0.296.

Consider ATCTCTAGGTAACCAAGTACAGTGAATGCCGAAC, for which the PBM binding z-score amounted to 1.19.

Turning to TCTTGTAGATCAATAGAGGTTAATAAAGTGCGCT, the PBM binding z-score came out at 1.84.

In turn, CCAGGCAGGTGAAAGGTAACTCAGTCTGGTACGC came in with a PBM binding z-score of 0.277.

For TCTTGTAGATCAATATAGGTTAAGAAAGTGCGCT, the PBM binding z-score turned out to be 1.24.

On to TCGAATAGGTTAGGGGCATTCAGAATGGCGTCGA, for which the PBM binding z-score worked out at 0.8.
